Where a name gives a salt, the structure may show the parent alone. The whole screen tested about 5,500 compounds, of which about 2,000 (36%) were called active. Inconclusive results (about 18%) are left out. Rule as the data show it: active = normalized growth mostly below about 0.91 (no sharp cut-off); inconclusive = no clear call, values can overlap the other calls; inactive = mostly above about 0.92. Some of the results follow. Where a SMILES comes first, the peptide text is derived from it. The star is where a group is joined. Tfa = O=C(C(F)(F)F)*
Assay: chemical genetic growth profiling, strain panel (AID 1159580);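 also: tested at 20 µM; growth read once vehicle control cultures reached saturation at 30 °C; 1 = growth at the plate median or of vehicle wells; lower values mean less growth of the strain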
Conditions: S. cerevisiae deletion strains, growth OD
[1] = locus YAL021C, strain ccr4, stronger effect = lower value
[2] = locus YAL026C, strain drs2, stronger effect = lower value
[3] = locus YAL030W, strain snc1, stronger effect = lower value
[4] = locus YBL061C, strain skt5, stronger effect = lower value
[5] = locus YBR009C, strain hhf1, stronger effect = lower value
[6] = locus YBR023C, strain chs3, stronger effect = lower value
[7] = locus YBR171W, strain sec66, stronger effect = lower value
[8] = locus YBR231C, strain swc5, stronger effect = lower value
[9] = locus YBR279W, strain paf1, stronger effect = lower value
[10] = locus YCL011C, strain gbp2, stronger effect = lower value
[11] = locus YCL016C, strain dcc1, stronger effect = lower value
[12] = locus YCL069W, strain vba3, stronger effect = lower value
[13] = locus YCR088W, strain abp1, stronger effect = lower value
[14] = locus YDL005C, strain med2, stronger effect = lower value
[15] = locus YDL040C, strain nat1, stronger effect = lower value
[16] = locus YDR001C, strain nth1, stronger effect = lower value
[17] = locus YDR069C, strain doa4, stronger effect = lower value
[18] = locus YDR137W, strain rgp1, stronger effect = lower value
[19] = locus YDR159W, strain sac3, stronger effect = lower value
[20] = locus YDR297W, strain sur2, stronger effect = lower value
[21] = locus YDR334W, strain swr1, stronger effect = lower value
[22] = locus YDR335W, strain msn5, stronger effect = lower value
[23] = locus YDR392W, strain spt3, stronger effect = lower value
[24] = locus YEL003W, strain gim4, stronger effect = lower value
[25] = locus YEL037C, strain rad23, stronger effect = lower value
[26] = locus YEL061C, strain CIN8 (second series), stronger effect = lower value
[27] = locus YER015W, strain faa2, stronger effect = lower value
[28] = locus YER016W, strain bim1, stronger effect = lower value
[29] = locus YER111C, strain swi4, stronger effect = lower value
[30] = locus YER155C, strain BEM2 (second series), stronger effect = lower value
[31] = locus YFR010W, strain ubp6, stronger effect = lower value
[32] = locus YGL167C, strain pmr1, stronger effect = lower value
[33] = locus YGL173C, strain kem1, stronger effect = lower value
[34] = locus YGL227W, strain vid30, stronger effect = lower value
[35] = locus YGL240W, strain doc1, stronger effect = lower value
[36] = locus YGL253W, strain hxk2, stronger effect = lower value
[37] = locus YHR013C, strain ard1, stronger effect = lower value
[38] = locus YHR027C, strain rpn1, stronger effect = lower value
[39] = locus YHR142W, strain chs7, stronger effect = lower value
[40] = locus YJL092W, strain hpr5, stronger effect = lower value
[41] = locus YJL095W, strain BCK1 (second series), stronger effect = lower value
[42] = locus YJL115W, strain asf1, stronger effect = lower value
[43] = locus YJL129C, strain trk1, stronger effect = lower value
[44] = locus YJL154C, strain vps35, stronger effect = lower value
[45] = locus YJL164C, strain tpk1, stronger effect = lower value
[46] = locus YJL166W, strain qcr8, stronger effect = lower value
[47] = locus YKL160W, strain elf1, stronger effect = lower value
[48] = locus YKR026C, strain gcn3, stronger effect = lower value
[49] = locus YKR091W, strain srl3, stronger effect = lower value
[50] = locus YLL001W, strain dnm1, stronger effect = lower value
[51] = locus YLL026W, stronger effect = lower value
[52] = locus YLL041C, strain sdh2, stronger effect = lower value
[53] = locus YLR027C, strain aat2, stronger effect = lower value
[54] = locus YLR221C, strain rsa3, stronger effect = lower value
[55] = locus YLR258W, strain gsy2, stronger effect = lower value
[56] = locus YLR262C, strain YPT6 (second series), stronger effect = lower value
[57] = locus YLR320W, strain mms22, stronger effect = lower value
[58] = locus YLR342W, strain FKS1, stronger effect = lower value
[59] = locus YLR357W, strain rsc2, stronger effect = lower value
[60] = locus YLR370C, strain arc18, stronger effect = lower value
[61] = locus YLR384C, strain iki3, stronger effect = lower value
[62] = locus YML120C, strain ndi1, stronger effect = lower value
[63] = locus YMR058W, strain fet3, stronger effect = lower value
[64] = locus YMR125W, strain sto1, stronger effect = lower value
[65] = locus YMR129W, stronger effect = lower value
[66] = locus YMR205C, strain PFK2, stronger effect = lower value
[67] = locus YMR231W, strain pep5, stronger effect = lower value
[68] = locus YNL071W, strain lat1, stronger effect = lower value
[69] = locus YNL209W, strain ssb2, stronger effect = lower value
[70] = locus YNL248C, strain rpa49, stronger effect = lower value
[71] = locus YNL322C, strain KRE1 (second series), stronger effect = lower value
[72] = locus YNR049C, strain mso1, stronger effect = lower value
[73] = locus YOR001W, strain rrp6, stronger effect = lower value
[74] = locus YOR070C, strain gyp1, stronger effect = lower value
[75] = locus YOR080W, strain dia2, stronger effect = lower value
[76] = locus YOR083W, strain WHI5, stronger effect = lower value
[77] = locus YOR106W, strain vam3, stronger effect = lower value
[78] = locus YOR265W, strain rbl2, stronger effect = lower value
[79] = locus YOR270C, strain vph1, stronger effect = lower value
[80] = locus YOR290C, strain snf2, stronger effect = lower value
[81] = locus YPL051W, strain arl3, stronger effect = lower value
[82] = locus YPL078C, strain atp4, stronger effect = lower value
[83] = locus YPL106C, strain sse1, stronger effect = lower value
[84] = locus YPL240C, strain hsp82, stronger effect = lower value

Measured: normalized growth

O=C1C=C2C=C[C@@H]3C[C@@]2(O1)[C@H]1CCCCN31
inactive: [1] 1.02 | [2] 1.01 | [3] 0.993 | [4] 1.01 | [5] 0.938 | [6] 1.01 | [7] 0.99 | [8] 0.977 | [9] 1.01 | [10] 1.01 | [11] 1.04 | [12] 0.974 | [13] 0.985 | [14] 0.998 | [15] 0.997 | [16] 0.992 | [17] 0.996 | [18] 0.965 | [19] 0.93 | locus YDR195W, strain ref2 0.973 | [20] 0.994 | [21] 0.956 | [22] 1.01 | [23] 0.973 | [24] 0.95 | [25] 0.982 | [26] 0.976 | [27] 1.01 | [28] 1.03 | [29] 1 | [30] 0.986 | [31] 0.96 | [32] 0.978 | [33] 0.977 | [34] 0.985 | [35] 0.989 | [36] 1.01 | [37] 1.01 | [38] 0.979 | locus YHR030C, strain SLT2, stronger effect = lower value 1.06 | locus YHR079C, strain IRE1, stronger effect = lower value 1.05 | [39] 1.01 | [40] 0.993 | [41] 1 | locus YJL095W, strain BCK1, stronger effect = lower value 1 | [42] 0.993 | [43] 1.01 | [44] 0.986 | [45] 0.969 | [46] 0.961 | locus YJL187C, strain SWE1, stronger effect = lower value 0.984 | locus YJR066W, strain TOR1, stronger effect = lower value 1 | [47] 1.05 | [48] 0.976 | [49] 0.992 | [50] 0.974 | [51] 0.996 | [52] 1 | [53] 1 | locus YLR113W, strain HOG1, stronger effect = lower value 1.03 | [54] 0.966 | [55] 1.01 | [56] 0.927 | [57] 0.926 | [58] 1 | [59] 0.986 | [60] 1.01 | [61] 0.991 | [62] 0.956 | [63] 0.981 | [64] 1 | [65] 0.986 | [66] 0.997 | [67] 0.994 | [68] 0.98 | locus YNL183C, strain NPR1, stronger effect = lower value 0.973 | [69] 1 | [70] 1.04 | [71] 1 | [72] 1.01 | [73] 0.94 | [74] 0.991 | [75] 0.994 | [76] 0.982 | [77] 1.01 | locus YOR231W, strain MKK1, stronger effect = lower value 1.02 | [78] 0.989 | [79] 1 | [80] 1.05 | [81] 1.05 | [82] 1.04 | [83] 1.02 | [84] 0.994 | locus YPL256C, strain CLN2, stronger effect = lower value 1.03

CC(C)C(NC(=O)C(Cc1ccc(O)cc1)NC(=O)C(NC(=O)C(F)(F)F)C(C)C)C(=O)O (stereo not drawn) (Tfa-Val-Tyr-Val-OH; configuration not given here)
inactive: [1] 0.997 | [2] 1 | [3] 0.985 | [4] 0.984 | [5] 1.02 | [6] 0.983 | [7] 0.976 | [8] 1 | [9] 0.996 | [10] 1 | [11] 0.98 | [12] 1 | [13] 0.988 | [14] 0.998 | [15] 0.976 | [16] 0.997 | [17] 0.984 | [18] 0.968 | [19] 0.979 | locus YDR195W, strain ref2 0.995 | [20] 0.985 | [21] 1.01 | [22] 0.994 | [23] 0.935 | [24] 0.996 | [25] 0.99 | [26] 1.01 | [27] 0.999 | [28] 0.976 | [29] 0.972 | [30] 0.983 | [31] 0.997 | [32] 0.985 | [33] 0.991 | [34] 0.988 | [35] 0.998 | [36] 0.982 | [37] 0.94 | [38] 0.988 | [39] 0.995 | [40] 0.995 | [41] 0.975 | [42] 0.986 | [43] 0.995 | [44] 0.98 | [45] 0.989 | [46] 1.02 | [47] 1 | [48] 0.989 | [49] 0.983 | [50] 1 | [51] 1 | [52] 1 | [53] 0.991 | [54] 1 | [55] 0.995 | [56] 0.969 | [57] 0.993 | [58] 0.996 | [59] 0.951 | [60] 0.992 | [61] 1 | [62] 0.98 | [63] 0.982 | [64] 0.978 | [65] 0.998 | [66] 0.998 | [67] 0.997 | [68] 0.987 | [69] 1 | [70] 0.963 | [71] 0.971 | [72] 1 | [73] 1 | [74] 0.995 | [75] 0.984 | [76] 0.94 | [77] 1 | [78] 0.998 | [79] 0.963 | [80] 0.985 | [81] 0.986 | [82] 0.987 | [83] 0.954 | [84] 0.981

Reference: PubChem BioAssay AID1159580 (chemical genetic matrix, 2015)
